Data published in PubChem BioAssay (NCI).
Compounds without any hit were thinned out: in the full panel of roughly 79,000, 15% have a hit. Active and inactive are the calls of the source. Cut-off read from the data, not from the text of the source: active = growth inhibition above about 70%; inactive = the rest. Where a SMILES comes first, the peptide text is derived from it. The star is where a group is joined. Trt = c1ccc(C(c2ccccc2)(c2ccccc2)*)cc1; Benzhydryl = c1ccc(C(c2ccccc2)*)cc1; Cbz = O=C(OCc1ccccc1)*

Tests used:
[1] = NCI Yeast Anticancer Drug Screen. Data for the rad50 strain (AID 155);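 note: 0% = growth of vehicle-only cultures of the same strain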; details: S. cerevisiae rad50 strain growth inhibition; at 50.0 µM; stronger effect = higher value
Procedure, shortened: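 Vehicle-treated cultures provide the reference for the growth inhibition reported for compound-exposed, repair-deficient yeast.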

[2] = NCI Yeast Anticancer Drug Screen. Data for the mec2-1 strain (AID 157); details: S. cerevisiae mec2-1 strain, at 50.0 µM, stronger effect = higher value
Procedure, shortened: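 Compounds were applied to mec2-1 yeast cells. Their growth was then compared with that of vehicle-treated cultures to give growth inhibition.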

[3] = NCI Yeast Anticancer Drug Screen. Data for the sgs1 mgt1 strain (AID 161);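 note: 0% = growth of cultures given vehicle only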; details: S. cerevisiae sgs1 mgt1 strain, at 50.0 µM, stronger effect = higher value
Procedure, shortened: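 Yeast cells carrying a defined DNA-repair defect were exposed to test compounds. Growth inhibition was measured relative to vehicle-treated controls.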

[4] = NCI Yeast Anticancer Drug Screen. Data for the cln2 rad14 strain (AID 165);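 note: 0% = growth equal to vehicle treated cultures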; details: S. cerevisiae cln2 rad14 strain, at 50.0 µM, stronger effect = higher value
Procedure, shortened: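 Strain: cln2 rad14 yeast, altered in cell cycle control and DNA damage repair. Read-out: growth inhibition vs vehicle.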

[5] = NCI Yeast Anticancer Drug Screen. Data for the bub3 strain (AID 167); details: S. cerevisiae bub3 mutant strain, at 50.0 µM, stronger effect = higher value
Procedure, shortened: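 Mutant yeast screening strain plus compound; vehicle-treated cultures serve as the 0% inhibition reference.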

[6] = NCI Yeast Anticancer Drug Screen. Data for the mlh1 rad18 strain (AID 175); details: S. cerevisiae mlh1 rad18 strain growth inhibition; at 50.0 µM; stronger effect = higher value
Procedure, shortened: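 A repair-deficient yeast strain is exposed to test compound, and growth is scored relative to vehicle-treated controls.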

Measured: growth inhibition

[Cl][Mn][Cl]
inactive: [1] 10.2% | [2] 6.4% | [3] 17.4% | [4] -7.15% | [5] -4.75% | [6] -0.15%

COC(=O)/C=C/C1C2C3(CCC(C)C12C)OCCS3 (stereo not given)
inactive: [1] -23.4% | [2] -14.2% | [3] -4.45% | [4] -5.3% | [5] -6.95% | [6] -30.1%

CC(C)CCC[C@@H](C)[C@H]1CC[C@H]2[C@@H]3CC=C4C[C@@H](Cl)CC[C@]4(C)[C@H]3CC[C@]12C
inactive: [1] -3.75% | [2] -13.8% | [3] -20% | [4] -2.8% | [5] -8.9% | [6] -0.35%

COc1ccc(C(=O)CCN(C)C)cc1
inactive: [1] 15.6% | [2] -5.85% | [3] -7.65% | [4] -11.3% | [5] -7.5% | [6] -4.6%

NNc1ncnc2c(C3OC(CO)C(O)C3O)[nH]nc12 (stereo not given)
inactive: [1] 7% | [2] 6.35% | [3] 8.2% | [4] -70.3% | [5] 7.15% | [6] 8.95%

CCOC(=O)Oc1cc2c(ccn2C)c2c1c1ccccc1n2C(=O)OCC
inactive: [1] 2.25% | [2] -1.8% | [3] -26.6% | [4] 8.9% | [5] 13.6% | [6] 0.4%

CCOC(=O)C(C#N)=C(CC)CC
inactive: [1] -4% | [2] -12.3% | [3] -9.2% | [4] -3.95% | [5] -12.1% | [6] -0.2%

CCCCCC/C(C=O)=C\c1ccccc1
inactive: [1] 31.8% | [2] 17.6% | [3] 26.6% | [4] 16.4% | [5] -4.6% | [6] 20.4%

O=S(=O)(NO)c1ccc(Cl)cc1
inactive: [1] 12.5% | [2] 7.8% | [3] 8.35% | [4] 23.8% | [5] 6.7% | [6] 3.2%

CCCOC(=O)C1(C)CCC(=O)O1 (stereo not given)
inactive: [1] 3.7% | [2] 6.1% | [3] 23.4% | [4] -19.9% | [5] -13.2% | [6] -8.85%

c1ccc(CN2CCC(N3CCCC3)CC2)cc1
inactive: [1] -22.7% | [2] -26.1% | [3] -22% | [4] 10.7% | [5] -23.3% | [6] -29.9%

c1ccc2oc(-c3ccc4c(c3)OCO4)nc2c1
inactive: [1] 14.8% | [2] 42.8% | [3] 11.6% | [4] 4.5% | [5] -2.75% | [6] -0.2%

C#CCN(C)C(C)=O
inactive: [1] 25.3% | [2] -3.3% | [3] 5.1% | [4] 10.8% | [5] 6.45% | [6] 13.6%

O=C(NCCCCCCCCNC(=O)c1cccc2ccccc12)c1cccc2ccccc12
inactive: [1] 14.2% | [2] 25% | [3] 2.8% | [4] -9.25% | [5] -10.4% | [6] 16.8%

CCOC(=O)CC1(C)NC(=O)NC1=O (stereo not given)
inactive: [1] 4.35% | [2] 6.65% | [3] 8.45% | [4] -31.8% | [5] -4.4% | [6] 1%

CC(Sc1ccccc1)C(CO)(CO)[N+](=O)[O-] (stereo not given)
inactive: [1] -15.1% | [2] 1.8% | [3] 28.4% | [4] 9.4% | [5] -14.6% | [6] 28.4%

O=NC1C(Cl)C2CC1C1C(Cl)C(Cl)CC21 (stereo not given)
inactive: [1] 35% | [2] 14.7% | [3] 52.9% | [4] 40.4% | [5] 27.4% | [6] 33.1%

CCCCCCCCNC(=O)c1ccccc1C(=O)O
inactive: [1] 1.6% | [2] 14.9% | [3] 51.2% | [4] -32.8% | [5] 44.6% | [6] 13.4%

O=C(CCCCCCCCC(=O)c1ccc2ccccc2c1O)c1ccc2ccccc2c1O
inactive: [1] -24.4% | [2] -22.1% | [3] -12.8% | [4] 15% | [5] -10.4% | [6] -11.8%

COc1ccc(CCN=C(C)c2cc(Cl)cc(Cl)c2O)cc1OC
inactive: [1] 31.1% | [2] 16.2% | [3] 7% | [4] 19.3% | [5] -0.4% | [6] 13.9%

COC(=O)C(C#N)C1NC(=O)c2ccccc21 (stereo not given)
inactive: [1] 9.75% | [2] -2.4% | [3] 10.2% | [4] 1.45% | [5] -8.3% | [6] 7.15%

O=C(NCCNCCCNC(=O)c1cc(-c2ccccc2)nc2ccccc12)c1cccc(O)c1O
inactive: [1] 8.4% | [2] 22.6% | [3] 33.1% | [4] 22.6% | [5] 49.5% | [6] 44.2%

O=C(Cc1nccc2c1[nH]c1ccccc12)OC1C#CCSCC#C/C=C\1 (stereo not given)
inactive: [1] -0.55% | [2] 17.8% | [3] 9.5% | [4] -14.7% | [5] 12.3% | [6] -1.15%

O=C(O)C(F)(F)C(F)(F)C(F)(F)C(F)(F)C(=O)O
inactive: [1] -1.85% | [2] -2.95% | [3] -37.8% | [4] -28.3% | [5] -45.8% | [6] -22.8%

NC1CC(=O)N(Cc2ccccc2)C1=O (stereo not given)
inactive: [1] 5.75% | [2] -7.9% | [3] -9.8% | [4] -11.6% | [5] -0.25% | [6] 2.4%

COC(=O)C1CCC(/C(C#N)=C2/CCC(C(=O)OC)[N-]2)=N1.COC(=O)C1CCC(/C(C#N)=C2/CCC(C(=O)OC)[N-]2)=N1.[Cu+2] (stereo not given)
inactive: [1] -13.8% | [2] -24.2% | [3] 3.5% | [4] -43.3% | [5] -24.5% | [6] 11.2%

CN(c1ccccc1)c1nc(=[N+](C)C)ss1
inactive: [1] 35.4% | [2] 26.5% | [3] 17% | [4] 24.1% | [5] 4.3% | [6] 31.8%

OC1CC2c3ccccc3C1c1cccc[n+]12 (stereo not given)
inactive: [1] 16.2% | [2] -9.85% | [3] -4.1% | [4] -38.7% | [5] 4.65% | [6] 14.7%

CCOC(=O)Cc1c(C)cc(C)cc1C
inactive: [1] 18.9% | [2] -6.3% | [3] -10.4% | [4] 3.35% | [5] 15.7% | [6] 10.4%

COC(=O)C(Cc1ccccc1)NC(=O)C(Cc1ccccc1)NC(=O)CNC(=O)C(CSC(c1ccccc1)c1ccccc1)NC(=O)C(CSC(c1ccccc1)(c1ccccc1)c1ccccc1)NC(=O)OCc1ccccc1 (stereo not given) (Cbz-C(Trt)C(Benzhydryl)GFF-OMe; configuration not given here)
inactive: [1] -5.55% | [2] 25.4% | [3] 19% | [4] -14.9% | [5] -9.8% | [6] 28.1%

c1ccc(-c2nnn(CCN3CCCCC3)n2)cc1
inactive: [1] 33.1% | [2] 20.9% | [3] -3.9% | [4] 12.1% | [5] 34% | [6] 23.5%

COc1nc(OC)c2cnn(-c3ccc(Cl)cc3)c2n1
inactive: [1] -10.5% | [2] -4.6% | [3] -6.45% | [4] -3% | [5] 3.7% | [6] -7.35%

CCN1C(=O)NC(C)(c2ccccc2)C1=O (stereo not given)
inactive: [1] -2.9% | [2] 3.35% | [3] -3.45% | [4] -11.3% | [5] 10.1% | [6] 2.1%

CN(C)C(SCc1c(Cl)c(Cl)c(Cl)c(Cl)c1Cl)=[N+](C)C
inactive: [1] 19.4% | [2] 6.3% | [3] 15.4% | [4] 11.8% | [5] 7.15% | [6] 28.6%

COc1ccc(Sc2cccc(Cl)c2)c(C(=O)O)c1
inactive: [1] -21.8% | [2] -18.4% | [3] -27.2% | [4] 3.8% | [5] -0.55% | [6] 6.5%

O=C1c2cccnc2-c2nccc3c2c1nc1ccccc13
active: [1] 90.3% | [2] 92.8% | [3] 91% | [4] 91.4% | [5] 91.5% | [6] 90.7%

COC(=O)C1Cc2cc(OC)c(OC)cc2C(c2ccc(OC)c(OC)c2)C1C(N)=O (stereo not given)
inactive: [1] -7.9% | [2] 11.3% | [3] -8.3% | [4] 0.25% | [5] -0.9% | [6] -1.95%

CCC1SC(N)=NC1c1ccccc1 (stereo not given)
inactive: [1] 22.2% | [2] 2.85% | [3] 31.9% | [4] 9.95% | [5] 14.1% | [6] 24.6%

CCNC1(C(N)=O)CCN(Cc2ccccc2)CC1
inactive: [1] -14.6% | [2] -55.8% | [3] -31.1% | [4] 5.1% | [5] -30.4% | [6] -22.7%

CCN1c2ccccc2CC(CCN(C(C)C)C(C)C)(C(N)=O)c2ccccc21 (stereo not given)
inactive: [1] 40.9% | [2] 4.9% | [3] 24.8% | [4] 21.3% | [5] -3.1% | [6] -0.9%
